# Measurements taken from publication PMC4336329 (PLoS ONE, 2015).
# Hit rate of the full screen: of about 310,000 compounds, about 14,000 (4.5%) showed an effect of 50% or more. The effect is printed as a negative number. This excerpt belongs to a sample that is enriched for strong results.
# Target: human ether-à-go-go-related gene (hERG) potassium channel (human, UniProt Q12809)
# Assay: primary screen, population patch clamp on CHO cells stably expressing hERG; higher = less effect of the substance
# 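Further: peak tail current of the secondary pulse compared with the same well before compound.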
# Chain of human ether-à-go-go-related gene (hERG) potassium channel (Q12809 whole entry, looked up): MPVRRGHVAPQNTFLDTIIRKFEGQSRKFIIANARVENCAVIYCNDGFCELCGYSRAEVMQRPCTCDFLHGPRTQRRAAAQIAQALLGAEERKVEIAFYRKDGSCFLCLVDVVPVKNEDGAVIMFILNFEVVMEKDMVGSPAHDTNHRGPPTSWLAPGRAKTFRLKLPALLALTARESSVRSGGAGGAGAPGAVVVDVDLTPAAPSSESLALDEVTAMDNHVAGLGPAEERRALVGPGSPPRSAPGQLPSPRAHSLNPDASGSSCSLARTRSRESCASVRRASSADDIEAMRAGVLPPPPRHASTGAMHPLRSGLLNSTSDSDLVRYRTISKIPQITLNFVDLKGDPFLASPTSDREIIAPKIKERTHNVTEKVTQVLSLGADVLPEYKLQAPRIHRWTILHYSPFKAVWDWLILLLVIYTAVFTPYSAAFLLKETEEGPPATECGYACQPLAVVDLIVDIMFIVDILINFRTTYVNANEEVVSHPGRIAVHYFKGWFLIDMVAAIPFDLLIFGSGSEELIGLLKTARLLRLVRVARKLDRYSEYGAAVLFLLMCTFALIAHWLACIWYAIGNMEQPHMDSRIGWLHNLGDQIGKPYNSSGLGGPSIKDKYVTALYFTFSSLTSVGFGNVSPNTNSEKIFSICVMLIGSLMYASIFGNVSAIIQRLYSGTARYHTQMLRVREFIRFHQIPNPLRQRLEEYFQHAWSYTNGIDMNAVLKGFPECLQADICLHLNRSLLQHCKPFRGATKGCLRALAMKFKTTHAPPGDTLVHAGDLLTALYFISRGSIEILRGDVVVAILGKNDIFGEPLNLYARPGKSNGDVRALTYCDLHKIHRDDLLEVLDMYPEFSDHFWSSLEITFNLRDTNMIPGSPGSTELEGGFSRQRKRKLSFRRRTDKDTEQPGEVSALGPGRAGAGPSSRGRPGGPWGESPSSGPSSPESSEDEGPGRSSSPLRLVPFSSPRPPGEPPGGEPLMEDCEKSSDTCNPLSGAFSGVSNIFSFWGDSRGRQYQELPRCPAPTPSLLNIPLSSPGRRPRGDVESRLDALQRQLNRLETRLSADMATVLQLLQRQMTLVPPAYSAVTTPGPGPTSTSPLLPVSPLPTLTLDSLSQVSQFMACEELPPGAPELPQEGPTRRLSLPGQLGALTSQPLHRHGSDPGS
row,SMILES,"hERG current change (%, negative = inhibition) at 10uM"
1,COc1ccc(/C=N/NC(=O)CC(=O)NCc2cccnc2)c(OC)c1,4.71%
2,Cn1c(N)c(C(=O)COC(=O)c2ccco2)c(=O)n(C)c1=O,5.09%
3,CCCN1C2CCCC1CC(NC(=O)c1ccccc1F)C2 (centres unmarked),-21.7%
4,O=C(NCCCN1CCOCC1)c1cc(-c2ccc(Cl)s2)nc2ccccc12,-44.1%
5,CCn1nnnc1NCc1ccc(N2CCCC2)cc1,3.6%
6,CC(C)CN1C=C2C(=O)C(C)(OC(=O)CCc3ccccc3)C(=O)C=C2C=C1c1ccc(C#N)cc1 (centres unmarked),-26.9%
7,COc1ccc(Cc2nnc(SCC(=O)NCc3ccco3)o2)cc1,8.75%
8,O=C1C2ON(c3ccccc3)C(c3cccnc3)C2C(=O)N1Cc1ccccc1 (centres unmarked),-50.8%
9,O=C(NCc1cccs1)C1CCN(S(=O)(=O)c2ccc3c(c2)OCCO3)CC1,16.5%
10,Cc1ccccc1N1CCN(C(=O)C2CCC(=O)N(C3CCCC3)C2)CC1 (centres unmarked),-22.5%
11,Cc1cc(C)cc(C(=O)NC(CC(N)=O)c2ccc(N3CCC(Br)CC3)c([N+](=O)[O-])c2)c1 (centres unmarked),-16.1%
12,Cc1sc2ncnc(NCC(O)c3ccccc3)c2c1C (centres unmarked),17.7%
13,O=c1oc2ccccc2c(O)c1CN1CCCCC1,13.9%
14,CSc1ccc(C(=O)C2CCCN(Cc3cnc(SC)nc3)C2)cc1 (centres unmarked),-76.4%
15,O=C(c1cccc(C(F)(F)F)c1)C1CCCN(Cc2ccccc2O)C1 (centres unmarked),-29%
16,CCc1c2c(nc3ccc(OC(=O)N4CCC(N5CCCCC5)CC4)cc13)-c1cc3c(c(=O)n1C2)COC(=O)[C@]3(O)CC.Cl.O,12.8%
17,COc1cc(NC(=O)C(C)N2CCN(C(=O)C3CC3)CC2)cc(OC)c1 (centres unmarked),-16.1%
18,CC(C)Cn1c(C(C)C)nc([N+](=O)[O-])c1Sc1ccc(Cl)cn1,-6.57%
19,Cc1[nH]c2ccccc2c1CN1CCC(Cc2ccccc2)CC1.O=C(O)C(=O)O,-67.4%
20,COC(=O)c1cc(=O)nc2scc(C)n12,-23.1%
21,CNC(=O)c1ccc(NC(=O)CC2SC(N3CCCC3)=NC2=O)cc1 (centres unmarked),-4.89%
22,CC(=O)Nc1c2c(nn1-c1cccc(Cl)c1)CS(=O)C2 (centres unmarked),-1.6%

row,SMILES,"hERG current change (%, negative = inhibition) at 10uM"
1,Cc1ccc(NC(=O)CC2SC(=NC3CCCCC3)NC2=O)cc1 (centres unmarked),-9.82%
2,COc1ccc(-c2c[n+]3c(n2-c2ccccc2)CCCCC3)cc1.[Br-],-18.6%
3,O=C(CNC(=O)c1sc2ccccc2c1Cl)Nc1ccccc1F,-6.72%
4,COc1ccc(C)cc1S(=O)(=O)N1CCN(S(=O)(=O)c2cc(C)ccc2OC)CC1,-1.43%
5,Cc1ccc(C(=O)NC2CCN(CCCC(=O)c3ccc(F)cc3)CC2)cc1,-74%
6,C=CCc1ccccc1OCC(O)CN1C(=O)c2ccccc2C1=O (centres unmarked),-27.2%
7,O=C(CNC(=O)c1ccccc1)NCC(=O)OCc1ccc(Cl)cc1,-29.3%
8,COc1cccc(OC)c1C(=O)N1CCN(Cc2ccccc2C)CC1,-0.823%
9,COc1ccc(/C=C/C=C2\NC(=S)NC2=O)cc1,22.1%
10,COc1ccc(C(=O)NC2CCCCCC2)cc1S(=O)(=O)N1CCCc2ccccc21,11.3%
11,Cc1ccc(OC(=O)CCS(=O)(=O)c2ccc(C)cc2)cc1,-24.4%
12,Cc1sc2nc(CN3CCCC3)nc(N3CCN(C(=O)c4ccco4)CC3)c2c1C,-68.6%
13,Cc1cc(C)cc(-n2nnc(C(=O)NCc3ccco3)c2N)c1,-29.8%
14,N#Cc1nc(-c2ccccc2)oc1N1CCN(C(=O)c2ccco2)CC1,-75.7%
15,CCc1ccc(NC(=O)COn2nnc3ccc(S(=O)(=O)N(C)C)cc32)cc1,-29.1%
16,Cc1[nH]n(-c2ccc([N+](=O)[O-])cc2)c(=O)c1C=NCCN1CCN(C(=O)c2ccccc2F)CC1,-71.2%
17,O=C(CSc1nnc(NC(=O)c2ccco2)s1)NC1CCCC1,18.6%
18,CCn1c(-c2ccc(N)cc2)nc2ccccc21,4.21%
19,Cc1ccc(NC(=O)c2ccc(Oc3ncccn3)cc2)cc1,12.2%
20,CC1CCN(C(C)C(=O)Nc2cc(S(=O)(=O)N3CCCCC3)ccc2Cl)CC1 (centres unmarked),-18.3%
21,Cc1cccc2c(CC(=O)Nc3ccccc3)noc12,-0.38%
22,c1ccc(OCCCn2ccnc2)cc1,16.3%
